Source: PubChem (National Center for Advancing Translational Sciences (NCATS))
FEN1 inh – qHTS Assay for the Inhibitors of Human Flap endonuclease 1 (FEN1) | P39748 | Recombinant FEN1 flap cleavage, fluorescence, 15 min | Potency, µM (titrated, usually from 114 µM), inactives show at the top dose activity change, negative = inhibition, most hits filed as inhibitors | 390,000 compounds, 0.35% hits | AID 588795, 2011; also: potency is read from the fitted curve at half-maximal effect; nearly all actives have a fitted effect of over 65% in size
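Potency values derive from four-parameter Hill fits of normalized qHTS data. The reaction used 10 nM FEN1 preincubated 15 min at room temperature with compound, then 50 nM DNA substrate, read at 0 and 15 min.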
WRN helicase inh – qHTS for Inhibitors of WRN Helicase. Potency, µM (highest dose often 114 µM), without a hit: at the top dose activity change, negative = inhibition, hits mostly inhibitors. 360,000 compounds, 0.46% hits. WRN helicase unwinding, fluorescent forked duplex, kinetic; also: potency is read from the fitted curve at half-maximal effect; nearly all actives have a fitted effect of over 55% in size
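WRN at 20 nM final preincubated with compound 15 min at room temperature; reaction started with 100 nM fluorophore/quencher forked duplex oligonucleotide and 2 mM ATP final. Unwinding followed kinetically by red fluorescence (ex 525, em 598 nm).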
RECQ1 inh-1 – qHTS Assay for Inhibitors of RecQ-Like Dna Helicase 1 (RECQ1). RECQ1 DNA unwinding, red fluorescence kinetic read. Potency, µM (doses to about 57.3 µM), without a hit: at the top dose activity, negative = inhibition, actives largely listed as inhibitors. ATP-dependent DNA helicase Q1 (Homo sapiens), P46063. 240,000 compounds, 0.54% hits. AID 2549, 2010;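 also: potency is read from the fitted curve at half-maximal effect; plate controls were vehicle for no effect and no enzyme for full effect; nearly all actives have a fitted effect of over 30% in size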
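RECQ1T1 50 nM; forked duplex (20 bp + 30-nt ss tails) 200 nM, ATP 2 mM final; pH 8.0, 2 mM MgCl2, 2.5 ug/ml poly(dI-dC); 15 min compound preincubation; discontinuous kinetic read over 2 h at RT.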
PI5P4Ka inh – qHTS for Inhibitors of phosphatidylinositol 5-phosphate 4-kinase (PI5P4K); Phosphatidylinositol 5-phosphate 4-kinase type-2 alpha (Homo sapiens), P48426; PI5P4Kalpha enzyme, ADP-Glo luminescence, 60 min; hits give low values; max response, %; 330,000 compounds, 1.2% hits; AID 652105, 2013; active = max response of -50% or lower; inconclusive = between -30% and -50%; inactive = -30% or higher; also: value at the top dose of about 77 µM
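Enzyme plus substrate dispensed, test compounds pinned in, then ATP (5 microM final) added. After 60 min at RT, ADP-Glo reagent 1 for 45 min and reagent 2 for 30 min preceded luminescence imaging.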
BLM inh – qHTS Assay for Inhibitors of Bloom's syndrome helicase (BLM); 350,000 compounds, 0.2% hits; Potency, µM (titrated, usually from 56.1 µM), inactives show at the top dose activity change, negative = inhibition, most hits filed as inhibitors; recombinant BLM DNA unwinding, fluorescence dequenching; RecQ-like DNA helicase BLM (Homo sapiens), P54132; AID 2528, 2010;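 also: potency is read from the fitted curve at half-maximal effect; plate controls were vehicle for no effect and no enzyme for full effect; nearly all actives have a fitted effect of over 35% in size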
APEX1 inh – qHTS Assay for Inhibitors of the Human Apurinic/apyrimidinic Endonuclease 1 (APE1); Potency, µM (titrated, usually from 65.8 µM), without a hit: at the highest dose activity change, negative = inhibition, usual class: inhibitors; recombinant APE1, TAMRA/BHQ-2 abasic DNA cleavage fluorescence; 350,000 compounds, 0.35% hits; AID 2517, 2012;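 also: potency is read from the fitted curve at half-maximal effect; plate controls were vehicle for no effect and reference inhibitor for full effect; nearly all actives have a fitted effect of over 55% in size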
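0.75 nM APE1 + cpd, 15 min RT; start w/ 50 nM TAMRA/BHQ-2 THF-abasic dsDNA; kinetic fluor 525/598 nm ×3 reads @60 s; Δ(read3−read1); normalized to DMSO and NSC13755 control wells.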
RECQ1 conf – Confirmation qHTS Assay for Inhibitors of RecQ-Like Dna Helicase 1 (RECQ1); shares compounds with RECQ1 inh-1; RECQ1 helicase DNA unwinding, fluorescence; Potency, µM (top dose mostly 229 µM), inactives show top-dose activity change, negative = inhibition, usual class: inhibitors; 610 compounds, 28% hits; also: potency is read from the fitted curve at half-maximal effect; nearly all actives have a fitted effect of over 45% in size
ADP FP counter – Counterscreen for RECQ1 Inhibitors: ADP Fluorescence Polarization Displacement Assay | AID 2711, 2010 | Potency, µM (series often up to 228 µM), inactives show at the top dose activity change, negative = inhibition, usual class: inhibitors | ADP fluorescence polarization displacement counterscreen | 530 compounds, 27% hits | shares compounds with RECQ1 inh-1; also: potency is read from the fitted curve at half-maximal effect; nearly all actives have a fitted effect of over 45% in size
RECQ1 inh-2 – Confirmation qHTS Assay for Inhibitors of RecQ-Like Dna Helicase 1 (RECQ1) - Round 2 Cherry Picks. 1,100 compounds, 15% hits. shares compounds with RECQ1 inh-1. AID 504841, 2011. recombinant RECQ1 DNA unwinding, red fluorescence. Potency, µM (doses to about 119 µM), without a hit: at the highest dose activity, negative = inhibition, actives largely listed as inhibitors; also: potency is read from the fitted curve at half-maximal effect; nearly all actives have a fitted effect of over 50% in size
* hit, by the source's call; i = inactive; ? = inconclusive; nt = no result given; [ ] = dose if it differs, or a comment. Most compounds without a hit are left out; they make up all but 1.5% or so of the library. Unless noted, calls follow the shape of the dose curve; as a rule, active = well fitted curve in the direction sought with a large enough effect; inconclusive = small, poorly fitted or top-dose-only effect, or another doubt; inactive = no such curve, though single readings can be large; an effect the other way counts as inactive or inconclusive. Unless noted, % is scaled to controls: 0 for no effect and ±100 for the full control effect.

SMILES	FEN1 inh	WRN helicase inh	RECQ1 inh-1	PI5P4Ka inh	BLM inh	APEX1 inh	RECQ1 inh-2	others
COc1cccc(F)c1C(=O)NC(=O)Nc1ccc2nc(C)oc2c1	7%	8%	35µM*	-3	-6%	?	26%
CCN(CC)S(=O)(=O)c1ccc(C(=O)NC(=S)N(CCC#N)Cc2cccnc2)cc1	23%	-3%	-4%	-1	0%	2%	nt	RECQ1 conf=0%;ADP FP counter=1%
O=C(NCCc1ccccc1)c1ccc(CSc2nc3ccncc3n2Cc2ccc(F)cc2)cc1	-19%	nt	nt	nt	-4%	nt	nt
O=S(=O)(Nc1nc2ccccc2nc1Nc1ccc(N2CCOCC2)cc1)c1cc(Cl)ccc1Cl	-1%	5%	?	-3	-9%	-4%	-12%
COc1ccc(CNc2ncnc3ccc(-c4ccc5c(c4)OCO5)cc23)c(OC)c1	nt	nt	-17%	nt	-4%	-9%	nt
CCn1nnc2cc(C(=O)Nc3cccc(Cl)c3C)ccc21	0%	nt	nt	nt	-3%	nt	nt
CCOC(=O)C1=C(O)/C(=C/c2cc(OC)c(O)c(OC)c2)SC1=Nc1ccc(OC)cc1	?	-11%[11.6 µM]	14µM*	2	-6%	?	?
Cc1cccc(NC(=O)CN(C)S(=O)(=O)c2cccc3nsnc23)c1C	-7%	-1%	-5%	0	3%	-3%	nt
COc1ccccc1-c1nnc(SCC(=O)Nc2nc(-c3ccccc3)cs2)n1C	-6%	-9%	-7%	-6	7%	1%	nt	RECQ1 conf=0%;ADP FP counter=8%
COc1cccc(C2=NS(=O)(=O)N(C)C(C(=O)Nc3ccccc3SC)=C2)c1	0%	nt	nt	nt	-6%	nt	nt
CCn1c(CCCOc2ccc(Cl)cc2Cl)nnc1SCC(=O)Nc1cccc(F)c1	-2%	2%	13µM*	nt	-3%	-2%	-15%	RECQ1 conf=10%[114 µM];ADP FP counter=-12%[91.9 µM]
Clc1ccccc1N1CCN(c2ncnc3nc[nH]c23)CC1	-3%	3%	28µM*	-1	-1%	-1%	?
O=C(O)CCCCCn1c(SCC(=O)Nc2ccc(F)cc2)nc2ccsc2c1=O	-15%	-15%	i	-5	-1%	-3%	nt	RECQ1 conf=5%;ADP FP counter=-4%
CC(=O)c1ccc(Sc2ccccc2N)c([N+](=O)[O-])c1	-13%	-2%	2%	-1	-11%	2%	nt
O=C(N/N=C/c1cc(Br)c(O)c(Br)c1)C1CC1	-3%	0%	nt	?	-6%	15%	nt
Cc1ccc(CCNC(=O)c2c(C)oc3ncnc(N4CCOCC4)c23)cc1	0%	nt	nt	nt	2%	nt	nt
Cc1oc2ncnc(N3CCOCC3)c2c1C(=O)Nc1ccc(Br)cc1F	13%	nt	nt	nt	1%	nt	nt
COC(=O)c1ccc([C@H]2Nc3ccc(S(=O)(=O)Nc4ccc(F)cc4)cc3[C@H]3C=CC[C@H]32)cc1	-20%	nt	nt	nt	-21%	nt	nt
COc1ccccc1-c1csc(NC(=O)c2cc(-c3cccs3)nc3ccccc23)n1	-2%	-2%	?	18	-15%	15%	-13%
COC(=O)c1sc2ccccc2c1NC(=O)c1ccc(S(=O)(=O)N2CC(C)CC(C)C2)cc1 (configuration not stated)	-5%	-3%	-2%	12	4%	1%	nt	RECQ1 conf=13%;ADP FP counter=-15%
CC(=O)c1ccc(NC(=O)c2ccc([N+](=O)[O-])o2)cc1	?	7%	nt	1	-3%	17%	nt
COc1ccc(-n2c(=O)c(-c3cccc(Cl)c3)nc3cncnc32)cc1	nt	nt	?	nt	2%	16%	-3%
CCCCC/C=C\C[C@@H](O)/C=C/C=C\CCC(=O)O	nt	nt	1%	nt	-1%	1%	nt
Cn1cnnc1Sc1ccc(/C=C(\CC(=O)O)c2nc3ccccc3s2)cc1[N+](=O)[O-]	-14%	?	-5%	?	-7%	-2%	nt	RECQ1 conf=-10%;ADP FP counter=-11%
O=C(NCC1CCCO1)c1onc(CSc2cccc3ccccc23)c1C(=O)O (configuration not stated)	-1%	-4%	-10%	?	-1%	-1%	nt	RECQ1 conf=5%;ADP FP counter=2%
Cc1cc2c(c(=O)o1)C(c1ccc([N+](=O)[O-])o1)C(C#N)=C(N)O2 (configuration not stated)	?	?	22µM*	-2	-1%	8.9µM*	-19%
Cc1cccc(-n2nc3c(c2NC(=O)c2ccco2)CS(=O)C3)c1C (configuration not stated)	2%	-19%	0%	2	-8%	-3%	nt
CCN(CC)CCNc1cccc2sc3ccccc3c(=O)c12	nt	-1%	nt	3	nt	nt	nt
